Values joined by “and” are separate entries in the source; they are usually repeats but may differ in a detail not shown here. Equal values may be shown once. Results filed as inconclusive are left out. Active and inactive are the calls of the source. Unless noted, calls follow the shape of the dose curve; as a rule, active = well fitted curve in the direction sought with a large enough effect in the repeat runs; inconclusive = weak or mixed curves; inactive = no such curve, though single readings can be large; an effect the other way counts as inactive or inconclusive.
Experiments:
[1] = qHTS assay for small molecule agonists of the p53 signaling pathway (AID 651631; calls by dose curve; also: nearly all actives have a fitted effect of over 15% in size; also: potency is read from the fitted curve at half-maximal effect)
How it was run: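 Testing took place in human colorectal HCT-116 cells with stable p53RE-driven beta-lactamase. After 16 h of compound exposure at 37 °C, a FRET substrate was added and fluorescence recorded 2 h later.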

[2] = qHTS assay for small molecules that induce genotoxicity in human embryonic kidney cells expressing luciferase-tagged ATAD5 (AID 651632); also: nearly all actives have a fitted effect of over 15% in size
How it was run: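 Luminescence read-out: after 16 hr compound exposure at 37C, ATAD5-luciferase HEK293T cells received Amplite, 30 min RT, then CCD imaging. A rise in signal marks genotoxic stress.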

[3] = qHTS assay for small molecule agonists of the p53 signaling pathway - cell viability (AID 651633; calls by dose curve; also: series mostly up to about 83 µM; nearly all actives have a fitted effect of over 30% in size)
How it was run: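 p53RE-bla cells, seeded at 4,000 per well and rested 5 h at 37 C/5% CO2, received compounds in DMSO for 16 h at 37 C. CellTiter-Glo was then added, and luminescence was read after 30 min at room temperature to gauge cytotoxicity.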

[4] = qHTS assay for small molecules that induce genotoxicity in human embryonic kidney cells expressing luciferase-tagged ATAD5 - cell viability (AID 651634; calls by dose curve; also: nearly all actives have a fitted effect of over 25% in size; also: potency is read from the fitted curve at half-maximal effect)
How it was run: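 HEK293T ATAD5-luc cells, 2,000/well; compound 15.5 hr, 37C/5% CO2; CellTiter-Fluor 30 min, 37C; fluorescence read.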

[5] = qHTS assay to test for compound auto fluorescence at 590 nm (red) in HepG2 cells (AID 720674)
How it was run: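 Compound auto-fluorescence is scored relative to Rose Bengal sodium, measured at 540/590 nm in live HepG2 cultures after 1 hr compound contact (37 C, 5% CO2).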

[6] = qHTS assay to test for compound auto fluorescence at 535 nm (green) in HepG2 cells (AID 720675)
[7] = qHTS assay to test for compound auto fluorescence at 460 nm (blue) in HEK293 cells (AID 720678)
How it was run: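 Cells were seeded and left to adhere for 4-5 hr at 37C. Compounds were then pin-transferred. After an overnight incubation at 37C under 5% CO2, intrinsic fluorescence at 405/460 nm was measured and referenced to triamterene.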

[8] = qHTS assay to test for compound auto fluorescence at 590 nm (red) in HEK293 cells (AID 720679)
How it was run: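 Each well held 2,000 HEK293 cells in medium containing 10% dialyzed FBS. Following 4-5 hr attachment at 37C, 23 nL test compound or DMSO was added; plates sat overnight, and red fluorescence (540/590nm) was recorded.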

[9] = qHTS assay to test for compound auto fluorescence at 535 nm (green) in HEK293 cells (AID 720680)
[10] = qHTS assay to test for compound auto fluorescence at 460 nm (blue) in HEK293 cell free culture (AID 720681)
How it was run: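 Test compounds were pinned into cell-free culture medium (DMEM with 10% FBS) and fluorescence was read directly at Ex/Em 405/460 nm. Signals were expressed as fluorescence equivalents of triamterene, with DMSO vehicle as control.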

[11] = qHTS assay to test for compound auto fluorescence at 535 nm (green) in HEK293 cell free culture (AID 720682)
How it was run: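 DMEM + 10% FBS, cell-free; cpd or DMSO pinned in; Ex485/Em535 read; output as fluorescein-equivalent signal.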

[12] = qHTS assay to test for compound auto fluorescence at 590 nm (red) in HEK293 cell free culture (AID 720683)
How it was run: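 Tox21 10K library compounds were pinned into cell-free DMEM with 10% FBS and fluorescence was read at excitation 540 nm. Activity is expressed as Rose Bengal sodium equivalency.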

[13] = qHTS assay to test for compound auto fluorescence at 590 nm (red) in HepG2 cell free culture (AID 720684)
How it was run: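 Ex 540 / Em 590 nm read of compound in cell-free MEM (10% FBS). Rose Bengal sodium reference.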

[14] = qHTS assay to test for compound auto fluorescence at 460 nm (blue) in HepG2 cell free culture (AID 720685)
How it was run: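 Cell-free plates of MEM plus 10% FBS received 23 nL compound or DMSO vehicle; blue-channel (405/460 nm) intensity scored against triamterene as reference fluorophore.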

[15] = qHTS assay to test for compound auto fluorescence at 535 nm (green) in HepG2 cell free culture (AID 720686)
[16] = qHTS assay to test for compound auto fluorescence at 460 nm (blue) in HepG2 cells (AID 720687)
How it was run: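 Cells (2,000/well in MEM with 10% FBS) attached overnight at 37 C, then were exposed to compound or DMSO for 1 hr at 37 C, 5% CO2. Fluorescence read at Ex/Em 405/460 nm, expressed as triamterene-equivalent signal.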

[17] = qHTS assay for small molecule disruptors of the mitochondrial membrane potential - cell viability (AID 720634; calls by dose curve;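 also: human HepG2 liver cancer cells; series mostly up to about 83 µM; nearly all actives have a fitted effect of over 20% in size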)
How it was run: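 Luminescence from CellTiter-Glo (ATP content) gave viability in HepG2 cells, read in the same wells as the MMP dye assay after 1 hr compound exposure at 37 C.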

[18] = molecular target: Glucocorticoid receptor (Homo sapiens) (UniProt P04150); test: qHTS assay to identify small molecule agonists of the glucocorticoid receptor (GR) signaling pathway (AID 720691; active = well fitted activation curve with a large enough effect in the signal ratio in the repeat runs, not every such curve was filed as active; the % refers to the signal ratio)
How it was run: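 HeLa GR-bla reporter line; cells pre-incubated 4 h, compound in DMSO 18 h at 37 C; LiveBLAzer B/G FRET substrate 2 h RT; fluorescence intensity read-out.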

[19] = molecular target: Glucocorticoid receptor (Homo sapiens) (UniProt P04150); test: qHTS assay to identify small molecule antagonists of the glucocorticoid receptor (GR) signaling pathway (AID 720692; active = well fitted inhibition curve with a large enough effect in the signal ratio in the repeat runs, not every such curve was filed as active; the % refers to the signal ratio)
How it was run: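 Read-out: beta-lactamase FRET substrate fluorescence, 2 h at room temperature, in HeLa cells stably carrying a GRE-driven bla reporter. Compounds were co-incubated with 5 nM dexamethasone agonist (final) for 18 h at 37 C.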

[20] = qHTS assay for small molecule disruptors of the mitochondrial membrane potential (AID 720635)
How it was run: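 HepG2 cells (2,000/well) attached overnight at 37C, then took compound for 1 hr at 37C, 5% CO2. Mito-MPS dye was added for 30 min; fluorescence was read at 490/535 nm (monomers) and 540/590 nm (aggregates).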
% is scaled to controls: 0 for no effect and ±100 for the full control effect.

Sequence of Glucocorticoid receptor (Homo sapiens) (P04150 whole entry, looked up): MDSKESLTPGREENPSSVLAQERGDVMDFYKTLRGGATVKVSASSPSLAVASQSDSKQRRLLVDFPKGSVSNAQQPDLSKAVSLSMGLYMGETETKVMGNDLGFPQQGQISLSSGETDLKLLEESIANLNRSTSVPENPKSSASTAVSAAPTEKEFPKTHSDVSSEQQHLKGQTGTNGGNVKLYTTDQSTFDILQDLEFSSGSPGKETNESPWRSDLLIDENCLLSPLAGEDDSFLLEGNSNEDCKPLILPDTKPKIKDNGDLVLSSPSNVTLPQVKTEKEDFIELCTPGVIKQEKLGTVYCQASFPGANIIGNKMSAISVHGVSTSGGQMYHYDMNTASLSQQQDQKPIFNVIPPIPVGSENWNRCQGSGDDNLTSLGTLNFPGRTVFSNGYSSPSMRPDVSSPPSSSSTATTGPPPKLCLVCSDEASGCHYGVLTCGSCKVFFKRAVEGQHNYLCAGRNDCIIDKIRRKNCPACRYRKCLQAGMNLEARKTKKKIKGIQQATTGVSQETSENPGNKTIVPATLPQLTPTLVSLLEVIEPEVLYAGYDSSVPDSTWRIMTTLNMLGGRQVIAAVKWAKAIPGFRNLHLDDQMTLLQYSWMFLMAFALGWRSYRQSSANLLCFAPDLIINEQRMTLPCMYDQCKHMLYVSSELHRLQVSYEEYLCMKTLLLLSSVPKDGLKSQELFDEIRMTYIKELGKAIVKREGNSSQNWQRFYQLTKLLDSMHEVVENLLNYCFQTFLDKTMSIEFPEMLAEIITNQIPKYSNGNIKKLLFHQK

CCCSP(=S)(OCC)Oc1ccc(SC)cc1 (stereo not given)
inactive: Potency [1] | Potency [2] | Potency [3] | Potency [4] | outcome [5] | outcome [6] | outcome [7] | outcome [8] | outcome [9] | outcome [10] | outcome [11] | outcome [12] | outcome [13] | outcome [14] | outcome [15] | outcome [16]

CCOC(=O)c1cncn1C(C)c1ccccc1 (stereo not given)
inactive: Potency [1] | Potency [2] | Potency [3] | Potency [4] | Potency [17] | fluorescence, relative to Rose Bengal [5] -0.315% [at 18.6 µM] | fluorescence, % of fluorescein control [6] 0.021% [at 18.6 µM] | fluorescence, % of triamterene [7] -0.152% [at 18.6 µM] | fluorescence, % of fluorescent control [8] 0.134% [at 18.6 µM] | fluorescence, % of fluorescein [9] -0.183% [at 18.6 µM] | activity change [11] -0.219% [at 18.6 µM] | fluorescence, % of fluorescent control [12] 0.175% [at 18.6 µM] | fluorescence, % of Rose Bengal [13] 0.117% [at 18.6 µM] | fluorescence, % of fluorescent control [14] -0.0673% [at 18.6 µM] | fluorescence, % of fluorescein control [15] 0.0291% [at 18.6 µM] | fluorescence, % of fluorescent control [16] 0.278% [at 18.6 µM] | Potency [18]

C=CCOC(=O)C(C)(C)OC(=O)c1cc(-n2c(=O)cc(C(F)(F)F)n(C)c2=O)ccc1Cl
inactive: Potency [1] | Potency [2] | Potency [3] | Potency [4] | Potency [17] | outcome [5] | outcome [6] | outcome [7] | outcome [8] | outcome [9] | outcome [11] | outcome [12] | outcome [13] | outcome [14] | outcome [15] | outcome [16] | Potency [18] | Potency [19]

CC(C)CCCCCCCOC(=O)c1ccccc1C(=O)OCCCCCCCC(C)C
inactive: Potency [1] | Potency [3] | Potency [4] | Potency [17] | Potency [20] | outcome [5] | outcome [6] | outcome [7] | outcome [8] | outcome [9] | outcome [11] | outcome [12] | outcome [14] | outcome [15] | outcome [16] | Potency [18]

CC(C)c1ccc(OP(=O)(Oc2ccc(C(C)C)cc2)Oc2ccc(C(C)C)cc2)cc1
inactive: Potency [1] | Potency [2] | Potency [3] | Potency [4] | outcome [5] | outcome [6] | outcome [7] | outcome [9] | outcome [10] | outcome [11] | outcome [12] | outcome [13] | outcome [14] | outcome [15] | outcome [16] | Potency [18]

SCc1ccccc1
inactive: Potency [1] | Potency [2] | Potency [3] | Potency [4] | Potency [17] | outcome [5] | outcome [6] | outcome [7] | outcome [8] | outcome [9] | outcome [10] | outcome [11] | outcome [12] | outcome [14] | outcome [15] | outcome [16] | Potency [18]

O=C(CCl)CCl
active: Potency [1] 24.3 µM | Potency [4] 63.4 µM and 54.5 µM
inactive: Potency [3] | outcome [5] | outcome [6] | outcome [7] | outcome [8] | outcome [9] | outcome [10] | outcome [11] | outcome [12] | outcome [13] | outcome [14] | outcome [15] | outcome [16] | Potency [18]

CC(C)(C)OOC(C)(C)CCC(C)(C)OOC(C)(C)C
inactive: Potency [1] | Potency [3] | Potency [4] | Potency [17] | Potency [20] | outcome [5] | outcome [6] | outcome [7] | outcome [8] | outcome [9] | outcome [10] | outcome [11] | outcome [12] | outcome [13] | outcome [14] | outcome [15] | outcome [16] | Potency [18]

OC[P+](CO)(CO)CO
inactive: Potency [1] | Potency [2] | Potency [3] | Potency [4] | Potency [17] | outcome [5] | outcome [6] | outcome [7] | outcome [9] | outcome [10] | outcome [11] | outcome [12] | outcome [13] | outcome [14] | outcome [15] | outcome [16] | Potency [18]

CC(C)(c1ccccc1)c1cc(-n2nc3ccccc3n2)c(O)c(C(C)(C)c2ccccc2)c1
inactive: Potency [1] | Potency [2] | Potency [3] | Potency [4] | Potency [17] | outcome [5] | outcome [6] | outcome [7] | outcome [8] | outcome [9] | outcome [11] | outcome [12] | outcome [13] | outcome [14] | outcome [15] | outcome [16] | Potency [18]

CCCCCl
inactive: Potency [1] | Potency [3] | Potency [4] | Potency [17] | outcome [5] | outcome [6] | outcome [7] | outcome [8] | outcome [9] | outcome [11] | outcome [12] | outcome [13] | outcome [14] | outcome [15] | outcome [16] | Potency [18] | Potency [19]

C[C@H](N)[C@H](O)c1ccc(O)c(O)c1
inactive: Potency [1] | Potency [2] | Potency [3] | Potency [4] | Potency [17] | outcome [5] | outcome [6] | outcome [7] | outcome [9] | outcome [10] | outcome [11] | outcome [12] | outcome [13] | outcome [14] | outcome [15] | outcome [16]

CCCN(CCC)C(=O)Cc1c(-c2ccc(Cl)cc2)nc2ccc(Cl)cn12
inactive: Potency [1] | Potency [2] | Potency [3] | Potency [4] | Potency [17] | outcome [5] | outcome [6] | outcome [7] | outcome [8] | outcome [9] | outcome [11] | outcome [12] | outcome [13] | outcome [14] | outcome [15] | outcome [16]

O=C1CC[C@@]2(O)[C@H]3Cc4ccc(O)c5c4[C@@]2(CCN3CC2CC2)[C@H]1O5
inactive: Potency [1] | Potency [2] | Potency [3] | Potency [4] | Potency [17] | outcome [5] | outcome [6] | outcome [7] | outcome [9] | outcome [10] | outcome [11] | outcome [12] | outcome [13] | outcome [14] | outcome [15] | outcome [16] | Potency [18] | Potency [19]
